Results from the supplement of paper PMC10849652.
Of roughly 8,800 targets only a part is listed; those with a hit were picked by preference. About 0.5% of all pairs of compound and target were hits.

Assays:
Experiment in all cases: log2 fold change, soluble protein after heating vs DMSO (PISA); higher = thermal stabilisation; K562 lysate, 10 uM; active = over 0.2 and 3.5 SD of the protein, either way, in both replicates (recomputed)
erlotinib = compound: C#Cc1cccc(Nc2ncnc3cc(OCCOC)c(OCCOC)cc23)c1 [erlotinib]
Outline: (§1)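 Following dounce homogenisation of K562 pellets in PBS pH 7.4 with 1 mM MgCl2, crude extract at 1 mg/mL protein was incubated for 30 min with 10 μM compound. Aliquots were then heated for 3 min over 48°C-58°C and pooled, NP-40 was added to 0.5% at 4°C, and soluble protein was recovered as the supernatant at 21,000xg for 90 min. Channel-sum-equalised TMTpro 16plex LC-MS/MS quantified this protein. Each value, from duplicates, is a log-two fold change in thermal stability relative to solvent controls.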

[1] = compound: C/C(=N\NC(=O)C1=CC(=CC=C1)S(=O)(=O)N2CCOCC2)/C3=C(C=CC(=C3)Cl)O
Outline: as §1

[2] = compound: C1=CC(=CC=C1C2=NC3=C(N2)C=C(C=C3)C(=O)N)OC4=CC=C(C=C4)Cl
Outline: as §1

[3] = compound: C1=CC2=C(C=CC(=C2)/C=C\3/C(=O)NC(=NCC4=CC=CS4)S3)N=C1
Outline: as §1

[4] = compound: C1=CC2=NC=CN=C2C=C1/C=C/3\C(=O)NC(=O)S3
Outline: as §1

[5] = compound: C1=CC=C(C=C1)C2=NC(=C(N2)C3=CC=NC=C3)C4=CC(=C(C=C4)Cl)O
Outline: as §1

[6] = compound: C1=CC=C2C(=C1)C3=NNC4=CC=CC(=C43)C2=O
Outline: as §1

[7] = compound: C1CCN(C1)C(=O)NC2=CC=CC(=C2)NC3=NC=C(C(=N3)NCCC4=CN=CN4)Br
Outline: as §1

[8] = compound: C1CN(CCC1(CC2=CC=C(C=C2)Cl)N)C3=NC=NC4=C3C=CN4
Outline: as §1

IRAK-1-4 Inhibitor I = compound: C1COCCN1CCN2C3=CC=CC=C3N=C2NC(=O)C4=CC(=CC=C4)[N+](=O)[O-] [IRAK-1-4 Inhibitor I]
Outline: as §1

Measured: log2 fold change

RINT1 (UniProt Q6NUQ1)
UniProt Q6NUQ1, sequence (Q6NUQ1 whole entry, looked up): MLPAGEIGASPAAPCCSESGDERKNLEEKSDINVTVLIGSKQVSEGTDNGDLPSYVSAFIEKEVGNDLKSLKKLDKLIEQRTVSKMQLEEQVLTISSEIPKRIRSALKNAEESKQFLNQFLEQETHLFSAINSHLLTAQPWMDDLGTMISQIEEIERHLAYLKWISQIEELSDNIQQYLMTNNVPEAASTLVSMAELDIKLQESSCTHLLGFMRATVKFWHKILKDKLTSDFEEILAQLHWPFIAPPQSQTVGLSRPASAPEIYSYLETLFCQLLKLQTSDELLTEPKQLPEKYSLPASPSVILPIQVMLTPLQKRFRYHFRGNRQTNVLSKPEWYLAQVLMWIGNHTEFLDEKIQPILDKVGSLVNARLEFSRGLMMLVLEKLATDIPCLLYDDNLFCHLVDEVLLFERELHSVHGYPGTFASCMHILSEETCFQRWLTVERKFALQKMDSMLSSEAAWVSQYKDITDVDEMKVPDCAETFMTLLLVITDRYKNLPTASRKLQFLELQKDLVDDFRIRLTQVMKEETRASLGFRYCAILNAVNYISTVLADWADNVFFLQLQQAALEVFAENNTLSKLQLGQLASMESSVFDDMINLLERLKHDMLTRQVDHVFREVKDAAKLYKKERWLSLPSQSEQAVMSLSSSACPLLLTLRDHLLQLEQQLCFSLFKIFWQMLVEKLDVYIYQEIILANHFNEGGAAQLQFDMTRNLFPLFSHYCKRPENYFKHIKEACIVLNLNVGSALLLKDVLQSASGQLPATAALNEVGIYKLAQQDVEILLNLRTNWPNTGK
inactive: erlotinib 0.056 | [1] 0.029 | [2] -0.01 | [3] 0.012 | [4] 0.03 | [5] -0.042 | [6] -0.048 | [7] -0.029 | [8] 0.067 | IRAK-1-4 Inhibitor I 0.074

QTRT2 isoform 4 (UniProt Q9H974)
inactive: erlotinib -0.024 | [1] 0.082 | [2] -0.032 | [3] -0.019 | [4] -0.048 | [5] -0.009 | [6] -0.007 | [7] 0.007 | [8] 0.022 | IRAK-1-4 Inhibitor I 0.006

SAMHD1 (UniProt Q9Y3Z3)
inactive: erlotinib 0.035 | [1] 0.036 | [2] 0.004 | [3] 0.015 | [4] 0.005 | [5] -0.021 | [6] -0.057 | [7] -0.065 | [8] 0.035 | IRAK-1-4 Inhibitor I 0.013

RPL36AL (UniProt Q969Q0)
inactive: erlotinib -0.036 | [1] -0.098 | [2] -0.012 | [3] 0.061 | [4] -0.029 | [5] 0.029 | [6] 0.048 | [7] 0.049 | [8] -0.05 | IRAK-1-4 Inhibitor I -0.109

SCO1 (UniProt O75880)
inactive: erlotinib 0.008 | [1] -0.06 | [2] 0.036 | [3] -0.014 | [4] 0.011 | [5] 0.012 | [6] -0.045 | [7] 0.033 | [8] 0.068 | IRAK-1-4 Inhibitor I 0.006

RNF113A (UniProt O15541)
UniProt O15541, sequence (O15541 whole entry, looked up): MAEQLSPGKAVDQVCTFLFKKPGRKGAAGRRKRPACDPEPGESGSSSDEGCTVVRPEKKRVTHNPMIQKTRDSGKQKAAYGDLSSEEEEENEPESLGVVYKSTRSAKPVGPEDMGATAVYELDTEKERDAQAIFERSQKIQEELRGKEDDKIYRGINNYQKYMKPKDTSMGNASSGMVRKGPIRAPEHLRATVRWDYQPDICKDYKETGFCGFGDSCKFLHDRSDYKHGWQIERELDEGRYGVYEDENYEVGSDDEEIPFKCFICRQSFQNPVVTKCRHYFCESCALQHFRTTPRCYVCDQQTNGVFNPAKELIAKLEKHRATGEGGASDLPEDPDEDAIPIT
inactive: erlotinib -0.039 | [1] -0.039 | [2] 0.036 | [3] 0.027 | [4] -0.008 | [5] -0.01 | [6] -0.02 | [7] -0.005 | [8] 0.01 | IRAK-1-4 Inhibitor I 0.02

RSU1 (UniProt Q15404)
UniProt Q15404, sequence (Q15404 whole entry, looked up): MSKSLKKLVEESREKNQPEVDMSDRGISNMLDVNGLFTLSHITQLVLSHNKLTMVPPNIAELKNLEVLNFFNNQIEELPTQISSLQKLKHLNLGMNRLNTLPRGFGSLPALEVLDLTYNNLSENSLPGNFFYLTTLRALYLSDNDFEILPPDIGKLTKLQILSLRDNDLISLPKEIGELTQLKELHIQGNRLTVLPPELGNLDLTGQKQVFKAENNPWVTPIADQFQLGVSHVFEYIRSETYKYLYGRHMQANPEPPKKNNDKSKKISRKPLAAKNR
inactive: erlotinib 0.017 | [1] 0.006 | [2] -0.039 | [3] -0.052 | [4] -0.011 | [5] -0.003 | [6] 0.017 | [7] 0.009 | [8] -0.027 | IRAK-1-4 Inhibitor I 0

RBBP7 (UniProt Q16576)
inactive: erlotinib -0.038 | [1] -0.032 | [2] -0.021 | [3] -0.005 | [4] 0.007 | [5] -0.014 | [6] -0.008 | [7] 0.045 | [8] -0.022 | IRAK-1-4 Inhibitor I -0.082

REEP5 (UniProt Q00765)
UniProt Q00765, sequence (Q00765 whole entry, looked up): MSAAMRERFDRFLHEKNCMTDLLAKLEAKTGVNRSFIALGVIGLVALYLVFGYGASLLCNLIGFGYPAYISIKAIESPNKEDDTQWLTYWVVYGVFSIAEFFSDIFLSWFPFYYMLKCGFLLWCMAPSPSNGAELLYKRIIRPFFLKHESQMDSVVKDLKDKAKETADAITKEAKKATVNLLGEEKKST
inactive: erlotinib 0.017 | [1] -0.041 | [2] 0.022 | [3] 0.036 | [4] 0.001 | [5] -0.008 | [6] -0.077 | [7] -0.008 | [8] 0.015 | IRAK-1-4 Inhibitor I 0.025

RTTN (UniProt Q86VV8)
inactive: erlotinib -0.002 | [1] -0.196 | [2] -0.123 | [3] -0.103 | [4] 0.045 | [5] -0.043 | [6] -0.056 | [7] 0.14 | [8] 0.036 | IRAK-1-4 Inhibitor I 0.098

RPAP1 (UniProt Q9BWH6)
inactive: erlotinib 0.05 | [1] -0.078 | [2] 0.019 | [3] 0.016 | [4] 0.007 | [5] -0.028 | [6] 0.001 | [7] -0.001 | [8] 0.02 | IRAK-1-4 Inhibitor I 0.005

RCOR1 (UniProt Q9UKL0)
inactive: erlotinib -0.023 | [1] 0.065 | [2] -0.004 | [3] -0.053 | [4] -0.051 | [5] 0.005 | [6] -0.035 | [7] -0.008 | [8] 0.017 | IRAK-1-4 Inhibitor I 0.003

RPL28 (UniProt P46779)
inactive: erlotinib -0.012 | [1] -0.104 | [2] 0.006 | [3] -0.009 | [4] -0.037 | [5] 0.019 | [6] 0.016 | [7] -0.003 | [8] 0 | IRAK-1-4 Inhibitor I -0.02

RCAN1 (UniProt P53805)
UniProt P53805, sequence (P53805 whole entry, looked up): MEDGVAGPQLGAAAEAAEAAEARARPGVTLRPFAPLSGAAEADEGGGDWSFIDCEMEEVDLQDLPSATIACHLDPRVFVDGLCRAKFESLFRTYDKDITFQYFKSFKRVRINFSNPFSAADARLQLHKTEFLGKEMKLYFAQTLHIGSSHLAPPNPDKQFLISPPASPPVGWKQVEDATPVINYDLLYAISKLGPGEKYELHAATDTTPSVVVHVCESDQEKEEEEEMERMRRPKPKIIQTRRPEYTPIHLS
inactive: erlotinib 0.06 | [1] -0.206 | [2] -0.033 | [3] -0.018 | [4] -0.04 | [5] 0.008 | [6] 0.045 | [7] -0.095 | [8] 0.016 | IRAK-1-4 Inhibitor I -0.024

RABEPK (UniProt Q7Z6M1)
inactive: erlotinib -0.01 | [1] 0.014 | [2] 0.012 | [3] 0.004 | [4] 0.032 | [5] 0.007 | [6] -0.024 | [7] -0.03 | [8] -0.032 | IRAK-1-4 Inhibitor I 0.014

QRSL1 (UniProt Q9H0R6)
UniProt Q9H0R6, sequence (Q9H0R6 whole entry, looked up): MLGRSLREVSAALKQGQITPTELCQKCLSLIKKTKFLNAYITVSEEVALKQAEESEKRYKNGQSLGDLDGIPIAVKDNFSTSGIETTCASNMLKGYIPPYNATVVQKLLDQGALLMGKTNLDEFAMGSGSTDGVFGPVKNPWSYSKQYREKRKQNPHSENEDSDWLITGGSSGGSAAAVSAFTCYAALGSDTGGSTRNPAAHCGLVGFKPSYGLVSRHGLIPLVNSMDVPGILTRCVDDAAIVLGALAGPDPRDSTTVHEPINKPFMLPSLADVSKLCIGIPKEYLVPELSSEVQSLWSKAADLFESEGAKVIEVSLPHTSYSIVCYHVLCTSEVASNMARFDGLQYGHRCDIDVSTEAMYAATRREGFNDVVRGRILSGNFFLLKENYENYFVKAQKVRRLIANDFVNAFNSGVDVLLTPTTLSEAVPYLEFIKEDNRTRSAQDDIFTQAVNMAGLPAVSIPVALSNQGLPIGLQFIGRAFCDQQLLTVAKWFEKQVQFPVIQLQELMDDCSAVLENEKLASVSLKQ
inactive: erlotinib -0.01 | [1] -0.003 | [2] 0.004 | [3] -0.14 | [4] -0.111 | [5] 0.002 | [6] 0.116 | [7] -0.017 | [8] 0.022 | IRAK-1-4 Inhibitor I -0.01

SEC24D isoform 2 (UniProt O94855)
inactive: erlotinib 0.016 | [1] 0.04 | [2] 0.012 | [3] 0.008 | [4] 0.032 | [5] 0.022 | [6] 0.001 | [7] -0.013 | [8] 0.004 | IRAK-1-4 Inhibitor I -0.002

RECQL4 (UniProt O94761)
UniProt O94761, sequence (O94761 whole entry, looked up): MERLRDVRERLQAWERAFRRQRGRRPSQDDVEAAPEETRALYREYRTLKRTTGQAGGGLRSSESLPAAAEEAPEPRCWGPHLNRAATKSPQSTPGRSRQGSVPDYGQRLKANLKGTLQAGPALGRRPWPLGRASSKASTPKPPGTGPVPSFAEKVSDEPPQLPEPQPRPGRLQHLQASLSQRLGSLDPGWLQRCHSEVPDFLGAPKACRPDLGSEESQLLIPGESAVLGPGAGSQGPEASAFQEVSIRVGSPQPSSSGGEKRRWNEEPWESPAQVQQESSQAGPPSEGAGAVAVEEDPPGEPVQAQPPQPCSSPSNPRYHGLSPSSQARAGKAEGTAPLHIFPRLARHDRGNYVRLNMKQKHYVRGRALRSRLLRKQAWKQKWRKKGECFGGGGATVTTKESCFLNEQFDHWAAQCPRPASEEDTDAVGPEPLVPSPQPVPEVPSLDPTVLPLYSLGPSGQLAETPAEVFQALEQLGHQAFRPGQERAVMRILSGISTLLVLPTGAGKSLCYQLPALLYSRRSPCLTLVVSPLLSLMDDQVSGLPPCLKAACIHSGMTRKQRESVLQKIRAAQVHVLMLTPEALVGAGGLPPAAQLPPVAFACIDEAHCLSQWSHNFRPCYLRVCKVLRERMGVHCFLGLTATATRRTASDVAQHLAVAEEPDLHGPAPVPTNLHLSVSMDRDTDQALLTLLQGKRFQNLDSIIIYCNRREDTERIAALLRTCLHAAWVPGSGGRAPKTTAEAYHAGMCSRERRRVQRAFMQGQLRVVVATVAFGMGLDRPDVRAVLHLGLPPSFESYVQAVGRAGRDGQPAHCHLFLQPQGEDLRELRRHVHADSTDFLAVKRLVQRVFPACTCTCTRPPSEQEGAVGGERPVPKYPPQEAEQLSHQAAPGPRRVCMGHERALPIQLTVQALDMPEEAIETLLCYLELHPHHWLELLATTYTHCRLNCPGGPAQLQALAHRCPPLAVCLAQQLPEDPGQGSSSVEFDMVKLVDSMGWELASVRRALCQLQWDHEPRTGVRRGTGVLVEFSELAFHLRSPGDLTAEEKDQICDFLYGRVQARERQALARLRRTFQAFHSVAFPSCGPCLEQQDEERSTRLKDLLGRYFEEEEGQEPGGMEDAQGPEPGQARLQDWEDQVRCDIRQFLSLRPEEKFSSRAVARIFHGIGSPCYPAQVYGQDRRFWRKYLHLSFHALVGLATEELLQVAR
inactive: erlotinib -0.041 | [1] 0.023 | [2] -0.025 | [3] 0.195 | [4] -0.081 | [5] 0.018 | [6] -0.039 | [7] -0.035 | [8] 0.013 | IRAK-1-4 Inhibitor I 0.015

RPLP0P6 (UniProt Q8NHW5)
inactive: erlotinib -0.003 | [1] -0.069 | [2] -0.034 | [3] 0.026 | [4] -0.05 | [5] 0.009 | [6] 0.03 | [7] 0.024 | [8] 0.004 | IRAK-1-4 Inhibitor I 0.008

REL isoform 2 (UniProt Q04864)
inactive: erlotinib 0.022 | [1] -0.005 | [2] -0.048 | [3] 0.016 | [4] -0.017 | [5] 0.037 | [6] -0.019 | [7] -0.011 | [8] -0.02 | IRAK-1-4 Inhibitor I 0.019

RAPGEF2, A0A2R8YGD3
inactive: erlotinib -0.009 | [1] 0.16 | [2] 0.038 | [3] 0.042 | [4] -0.083 | [5] -0.047 | [6] 0.053 | [7] 0.007 | [8] -0.085 | IRAK-1-4 Inhibitor I 0.007

RIOK1 (UniProt Q9BRS2)
inactive: erlotinib -0.033 | [1] -0.029 | [2] 0.034 | [3] 0.209 | [5] 0.128 | [7] -0.024 | [8] 0.028 | IRAK-1-4 Inhibitor I -0.02
active: [4] 0.393 | [6] 0.4

RBM42 (UniProt Q9BTD8)
inactive: erlotinib -0.034 | [1] -0.161 | [2] 0.073 | [3] -0.062 | [4] -0.018 | [5] -0.009 | [6] -0.05 | [7] -0.017 | [8] -0.014 | IRAK-1-4 Inhibitor I 0.049

RAB6D (UniProt Q53S08)
inactive: erlotinib 0.027 | [1] -0.071 | [2] 0.054 | [3] -0.025 | [4] -0.048 | [5] -0.019 | [6] 0.044 | [7] -0.038 | [8] 0.157 | IRAK-1-4 Inhibitor I 0.003

RPS6KA1 (UniProt Q15418)
UniProt Q15418, sequence (Q15418 whole entry, looked up): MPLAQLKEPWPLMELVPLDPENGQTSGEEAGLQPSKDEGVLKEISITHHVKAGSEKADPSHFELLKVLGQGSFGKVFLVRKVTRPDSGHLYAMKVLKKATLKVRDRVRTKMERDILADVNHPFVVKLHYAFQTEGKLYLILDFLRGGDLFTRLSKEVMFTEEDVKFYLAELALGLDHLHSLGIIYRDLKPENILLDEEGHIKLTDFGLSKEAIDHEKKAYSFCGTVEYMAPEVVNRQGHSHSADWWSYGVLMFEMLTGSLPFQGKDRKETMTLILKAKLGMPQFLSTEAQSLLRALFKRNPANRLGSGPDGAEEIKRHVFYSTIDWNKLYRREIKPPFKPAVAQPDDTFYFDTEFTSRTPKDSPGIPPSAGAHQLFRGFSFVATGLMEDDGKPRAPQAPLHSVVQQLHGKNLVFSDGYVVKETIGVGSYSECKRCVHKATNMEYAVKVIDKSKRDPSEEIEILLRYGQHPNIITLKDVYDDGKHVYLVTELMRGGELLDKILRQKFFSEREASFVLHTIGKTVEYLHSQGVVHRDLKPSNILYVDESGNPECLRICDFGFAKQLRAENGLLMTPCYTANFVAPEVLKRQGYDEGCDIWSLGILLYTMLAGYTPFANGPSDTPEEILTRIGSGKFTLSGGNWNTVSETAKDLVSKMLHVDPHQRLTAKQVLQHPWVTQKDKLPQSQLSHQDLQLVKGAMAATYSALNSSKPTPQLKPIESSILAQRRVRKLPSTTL
active: [6] 0.509
inactive: erlotinib 0.001 | [1] -0.064 | [2] 0.006 | [3] -0.029 | [4] 0.04 | [5] 0.13 | [7] -0.009 | [8] 0.06 | IRAK-1-4 Inhibitor I -0.036

RDH14 (UniProt Q9HBH5)
UniProt Q9HBH5, sequence (Q9HBH5 whole entry, looked up): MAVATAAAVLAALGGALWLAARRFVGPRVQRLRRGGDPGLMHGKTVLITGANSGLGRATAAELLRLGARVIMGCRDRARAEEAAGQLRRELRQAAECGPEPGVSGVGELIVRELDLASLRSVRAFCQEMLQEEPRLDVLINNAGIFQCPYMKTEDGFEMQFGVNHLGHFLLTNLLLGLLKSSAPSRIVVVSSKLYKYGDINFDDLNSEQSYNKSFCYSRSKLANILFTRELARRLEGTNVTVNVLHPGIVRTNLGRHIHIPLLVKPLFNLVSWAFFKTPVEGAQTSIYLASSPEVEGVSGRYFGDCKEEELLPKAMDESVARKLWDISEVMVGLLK
inactive: erlotinib -0.019 | [1] 0.021 | [2] -0.056 | [3] -0.049 | [4] 0.037 | [5] 0.021 | [6] 0.024 | [7] 0.036 | [8] -0.057 | IRAK-1-4 Inhibitor I 0.018

S100A11 (UniProt P31949)
UniProt P31949, sequence (P31949 whole entry, looked up): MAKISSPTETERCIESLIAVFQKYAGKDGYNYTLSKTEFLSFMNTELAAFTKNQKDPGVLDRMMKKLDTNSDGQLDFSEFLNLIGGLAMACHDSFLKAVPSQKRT
inactive: erlotinib 0.02 | [1] 0.034 | [2] 0.02 | [3] -0.008 | [4] -0.028 | [5] -0.009 | [6] -0.055 | [7] 0.071 | [8] 0.074 | IRAK-1-4 Inhibitor I -0.025

RAD51C (UniProt O43502)
inactive: erlotinib 0 | [1] -0.053 | [2] 0.023 | [3] -0.074 | [4] -0.003 | [5] 0.001 | [6] -0.004 | [7] 0.017 | [8] 0.02 | IRAK-1-4 Inhibitor I -0.051

RPL37A (UniProt P61513)
inactive: erlotinib -0.012 | [1] -0.067 | [2] -0.006 | [3] -0.011 | [4] -0.03 | [5] 0.03 | [6] 0.064 | [7] 0.039 | [8] -0.035 | IRAK-1-4 Inhibitor I -0.023

RPS26P11 (UniProt Q5JNZ5)
inactive: erlotinib -0.028 | [1] -0.021 | [2] -0.015 | [3] -0.01 | [4] 0.039 | [5] 0.005 | [6] -0.046 | [7] -0.045 | [8] 0.008 | IRAK-1-4 Inhibitor I 0.001
